Results reported in article PMC5540273 (PLoS ONE, 2017).

What was measured:
Details in all cases: concentration: 1 μM,replicates: in singlicate; n = 1
NIM1 = tested on: T1, NIM1
T1 construct: gene MGC42105

NLK = tested on: NLK
OSR1 = tested on: T2, OSR1
T2 construct: gene OXSR1

PAK1 = tested on: PAK1
PAK2 = tested on: PAK2
PAK3 = tested on: PAK3
PAK4 = tested on: PAK4
PAK6 = tested on: PAK6
PAK7 = tested on: PAK7
PCTK1 = tested on: T3, PCTK1
T3 construct: gene CDK16

PCTK2 = tested on: T4, PCTK2
T4 construct: gene CDK17

PCTK3 = tested on: T5, PCTK3
T5 construct: gene CDK18

PDGFRA = tested on: PDGFRA
PDGFRB = tested on: PDGFRB
PDPK1 = tested on: PDPK1
PFTAIRE2 = tested on: PFTAIRE2
PFTK1 = tested on: T6, PFTK1
T6 construct: gene CDK14

PHKG1 = tested on: PHKG1
PHKG2 = tested on: PHKG2
PIK3C2B = tested on: PIK3C2B
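Further: KINOMEscan kinase panel screen.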

Row | SMILES | %Inh (NIM1) [%] | %Inh (NLK) [%] | %Inh (OSR1) [%] | %Inh (PAK1) [%] | %Inh (PAK2) [%] | %Inh (PAK3) [%] | %Inh (PAK4) [%] | %Inh (PAK6) [%] | %Inh (PAK7) [%] | %Inh (PCTK1) [%] | %Inh (PCTK2) [%] | %Inh (PCTK3) [%] | %Inh (PDGFRA) [%] | %Inh (PDGFRB) [%] | %Inh (PDPK1) [%] | %Inh (PFTAIRE2) [%] | %Inh (PFTK1) [%] | %Inh (PHKG1) [%] | %Inh (PHKG2) [%] | %Inh (PIK3C2B) [%]
1 | C[C@@H]1CCN(C(=O)N2CCCC2)C[C@@H]1N(C)c1ncnc2[nH]ccc12 | 18 | 0 | 11 | 0 | 0 | 25 | 0 | 0 | 3 | 5 | 0 | 0 | 21 | 19 | 0 | 0 | 0 | 0 | 5 | 0
2 | CN(c1cccc(CNc2nc(Nc3ccc4c(c3)CC(=O)N4)ncc2C(F)(F)F)c1)S(C)(=O)=O | 0 | 8 | 0 | 15 | 42 | 0 | 11 | 14 | 13 | 0 | 2 | 4 | 34 | 72 | 65 | 10 | 17 | 40 | 18 | 0
3 | O=c1[nH]cc(-c2ccc(O)cc2)c2sc(-c3ccncc3)cc12 [GSK1033723] | 4 | 11 | 3 | 14 | 5 | 11 | 0 | 4 | 5 | 1 | 12 | 17 | 0 | 18 | 0 | 11 | 18 | 7 | 22 | 0
4 | COc1cc2nccc(Nc3ccc(Oc4ccccc4)cc3)c2cc1OC.Cl [GI261656] | 5 | 0 | 0 | 0 | 0 | 0 | 0 | 0 | 3 | 0 | 0 | 0 | 77 | 92 | 0 | 5 | 9 | 0 | 6 | 0
5 | COC(=O)Nc1nc2cc(Oc3ccc(NC(=O)Nc4cc(C(F)(F)F)ccc4Cl)cc3)ccc2[nH]1.Cl [GW697465] | 26 | 2 | 10 | 36 | 29 | 25 | 0 | 0 | 2 | 0 | 11 | 26 | 86 | 100 | 0 | 80 | 39 | 1 | 0 | 0
6 | O=C1NCCc2[nH]c(-c3ccncc3)cc21 | 45 | 22 | 3 | 38 | 40 | 42 | 14 | 17 | 0 | 0 | 0 | 1 | 27 | 17 | 0 | 0 | 0 | 0 | 14 | 21
7 | CSc1nccc(-c2c(-c3ccc(F)cc3)ncn2CCCN2CCOCC2)n1.Cl [SB-217146] | 0 | 0 | 0 | 3 | 43 | 0 | 10 | 0 | 0 | 0 | 0 | 0 | 0 | 12 | 10 | 0 | 0 | 11 | 0 | 0
8 | Cn1cc(-c2cccc3c(N)c(C(N)=O)nnc23)cn1 | 9 | 20 | 24 | 0 | 2 | 44 | 1 | 13 | 18 | 6 | 2 | 5 | 12 | 10 | 2 | 6 | 0 | 10 | 0 | 0
9 | CC(=O)Nc1ccc(-c2cc3ncnc(SCC(=O)O)c3s2)cc1 | 0 | 0 | 7 | 0 | 0 | 0 | 0 | 0 | 8 | 28 | 0 | 24 | 64 | 88 | 0 | 4 | 0 | 21 | 3 | 6
10 | Cn1ccc2ncnc(Oc3ccc(NC(=O)Nc4cc(C(C)(C)C)on4)c(Cl)c3)c21 | 0 | 67 | 20 | 20 | 23 | 46 | 8 | 1 | 0 | 27 | 8 | 7 | 98.9 | 100 | 0 | 9 | 0 | 3 | 9 | 7
11 | Cn1ccc2ncnc(Oc3ccc(NC(=O)Nc4cncc(C(F)(F)F)c4)c(Cl)c3)c21 | 0 | 9 | 0 | 25 | 0 | 0 | 1 | 0 | 0 | 0 | 0 | 0 | 98.2 | 100 | 26 | 0 | 0 | 0 | 9 | 0
12 | Cc1nnc(-c2ccc3occ(-c4ccc(S(C)=O)cc4)c3n2)o1 (stereo not drawn) | 0 | 55 | 0 | 4 | 0 | 0 | 0 | 3 | 0 | 0 | 2 | 0 | 0 | 0 | 2 | 0 | 0 | 0 | 16 | 0
13 | COc1cccc(C2=C(Nc3cccc(Cl)c3)C(=O)NC2=O)c1 [SB-341556] | 3 | 5 | 27 | 4 | 19 | 100 | 0 | 0 | 8 | 9 | 0 | 6 | 0 | 17 | 0 | 8 | 0 | 0 | 0 | 0
14 | Cc1ccc(C(=O)Nc2ccc(Oc3ccc4nc(NC(=O)C5CC5)cn4c3)c(F)c2)c(=O)n1-c1ccccc1 | 0 | 7 | 0 | 0 | 2 | 12 | 0 | 8 | 0 | 0 | 2 | 0 | 98.2 | 96.5 | 0 | 9 | 0 | 26 | 0 | 0
15 | N#Cc1cccc(C(=O)NC2CCN(c3ccnc(Nc4ccc(F)cc4)n3)C2)c1 (stereo not drawn) [GSK1379708] | 16 | 0 | 6 | 0 | 4 | 0 | 0 | 27 | 0 | 1 | 0 | 0 | 0 | 23 | 13 | 2 | 11 | 0 | 0 | 0
16 | COc1cc2ncn(-c3cc(OCC4CCCCC4)c(C(N)=O)s3)c2cc1OC [GSK204559] | 3 | 0 | 15 | 9 | 17 | 18 | 0 | 0 | 1 | 3 | 0 | 21 | 2 | 66 | 17 | 34 | 24 | 4 | 18 | 0
17 | O=C(Nc1cccc(Oc2ccc3nccn3n2)c1)Nc1cccc(C(F)(F)F)c1 | 14 | 19 | 0 | 0 | 0 | 0 | 0 | 5 | 0 | 0 | 0 | 8 | 99.8 | 100 | 0 | 0 | 1 | 14 | 0 | 12
18 | C[C@@H](Oc1cc(-n2cnc3ccc(-c4ccncc4)cc32)sc1C(N)=O)c1ccccc1Cl [GSK483724] | 13 | 49 | 11 | 8 | 29 | 21 | 44 | 13 | 10 | 7 | 0 | 47 | 8 | 54 | 0 | 22 | 26 | 9 | 0 | 88
19 | CC(C)S(=O)(=O)N1CCN(Cc2ccc3c(c2)nc(NC(=O)c2ccsc2)n3C[C@H](O)c2ccccc2)CC1 [GW635815] | 20 | 0 | 10 | 22 | 27 | 15 | 44 | 9 | 35 | 0 | 0 | 4 | 0 | 38 | 4 | 19 | 0 | 64 | 43 | 0
20 | Cl.Cl.NC[C@H](CC1CCCCC1)NC(=O)c1ccc(-c2ccnc3[nH]ccc23)s1 [GSK1581428] | 14 | 12 | 19 | 22 | 38 | 94.8 | 34 | 62 | 68 | 6 | 0 | 0 | 80 | 97.3 | 18 | 32 | 31 | 36 | 13 | 0
21 | CS(=O)(=O)Nc1ccc(-c2ccnc3[nH]ccc23)cc1 [GSK993273] | 13 | 30 | 41 | 26 | 27 | 51 | 0 | 11 | 3 | 15 | 0 | 0 | 1 | 61 | 0 | 16 | 16 | 2 | 13 | 0
